According to PubChem BioAssay (EPA / NIEHS):
Activity calls are given as the source filed them. Rule for the calls: active = hit-call score of the fitted dose curve at least 0.9, where 1 is the maximum; inactive = score below 0.9.

Experiment: ATG_AP_1_CIS: Attagene CIS-FACTORIAL HepG2 Assay for human Activator Protein 1 (AP-1) (AID 2282931)
Settings: HepG2 Attagene cis-factorial AP-1 reporter mRNA; actives raise or lower the signal
Description: ATG_CIS is a cell-based, multiplexed-readout assay that uses HepG2, a human liver cell line, with measurements taken at 24 hours after chemical dosing in a 24-well plate.ATG_AP_1_CIS is one of 52 assay component(s) measured or calculated from the ATG_CIS assay. It is designed to make measurements of mRNA induction, a form of inducible reporter, as detected with fluorescence intensity signals by Reverse transcription polymerase chain reaction (RT-PCR) and Capillary electrophoresis technology.Data from the assay component ATG_AP_1_CIS was analyzed into 1 assay endpoint. This assay endpoint, ATG_AP_1_CIS, was analyzed with bidirectional fitting relative to DMSO as the negative control and baseline of activity. Using a type of inducible reporter, measures of mRNA for gain or loss-of-signal activity can be used to understand the reporter gene at the transcription factor-level as they relate to the gene FOS and JUN. Furthermore, this assay endpoint can be referred to as a primary readout, because this assay has produced multiple assay endpoints where this one serves a reporter gene function. To generalize the intended target to other relatable targets, this assay endpoint is annotated to the dna binding intended target family, where the subfamily is basic leucine zipper.
Human liver HepG2 cells are transiently transfected with multiple reporter transcription units (MRTUs) in 6-well plates using FuGene 6 reagent (Roche; 3 ml FuGene/1 mg DNA). The MRTU constructs are regulated by a cis-regulating element (promoter). […] A major difference between the CIS and TRANS system is that in CIS activities of endogenous TFs are measured, whereas the TRANS assay evaluates changes in activities of exogenous, chimeric NR-Gal4 proteins. […] At the end of 24 hour incubation, total RNA was isolated using TriZol reagent (Invitrogen). The isolated RNA is then reverse-transcribed using oligo(dT) primer and Mo-MLV reverse transcriptase (Invitrogen) with DNAse I (Ambion) treatment for 30 min. The one-tenth of the produced cDNA was amplified by PCR using Taq DNA polymerase (Invitrogen) and two reporter sequence-specific primers. The PCR products were fluorescently labeled by primer extension with 6-arboxyfluorescein (6-FAM) 5'-labeled reporter sequence-specific primer (2 min at 95 C, 20 s at 68 C and 10 min at 72 C) and these products were digested with 5U of HpaI (New England Biolabs) for 2h at 37 C. The fragments were purified using Qiaquick PCR columns (Qiagen), analyzed on an ABI 3130xL genetic analyzer (Applied Biosystems) with peak positions identified by using a set of X-rhodamine (ROX)-labeled MapMarker1000 molecular weight standards (BioVentures). The raw capillary electrophoresis data was processed using Attagraph software (Attagene).
With `CCCCOC(=O)CCC(=O)OCCCC` the outcome was “inactive”.
For `C[C@]12CC[C@H]3[C@@H](CC[C@@]45O[C@@H]4C(O)=C(C#N)C[C@]35C)[C@@H]1CC[C@@H]2O`, the outcome was “inactive”.
For `C[N+](C)=CCl`, the outcome was “inactive”.
In the case of `Nc1ccc(-c2ccc(N)c(N)c2)cc1N`, the outcome is reported as “inactive”.
With `N#CCCCl` the outcome was “inactive”.
For `Cc1ccc(OP(=O)(Oc2ccc(C)cc2)Oc2ccc(C)cc2)cc1` (tested in a mixture with another compound), the outcome was “inactive”.
For `CCc1cc(C)cc(CC)c1-c1c(OC(=O)C(C)(C)C)n2n(c1=O)CCOCC2`, the outcome was “inactive”.
In the case of `CN(C)C(=O)C(c1ccccc1)c1ccccc1`, the outcome is reported as “inactive”.
In the case of `[Cl][Sb]([Cl])[Cl]`, the AC50 is reported as 100 µM (active).
For `O=C(O)c1cc[c]([Hg][Cl])cc1`, the outcome was “inactive”.
For `c1ccc2c(c1)CCCC2`, the outcome was “inactive”.
In the case of `C[N+](C)(C)CC(=O)[O-]`, the outcome is reported as “inactive”.
For `N#CCCCCC#N`, the outcome was “inactive”.
In the case of `O=[N+]([O-])C=Cc1ccccc1`, the AC50 is reported as 57.7 µM (active).
In the case of `ClCC(Cl)Cl`, the outcome is reported as “inactive”.
In the case of `COC(C)(C)CCC[C@H](C)C/C=C/C(C)=C/C(=O)OC(C)C`, the AC50 is reported as 112 µM (active).
With `O=[N+]([O-])c1cc([N+](=O)[O-])c2ccccc2c1` the AC50 was 14.5 µM (active).
In the case of `O=c1c2ccccc2c(=O)c2c1cc(Cl)c1[nH]c3c([nH]c12)c(Cl)cc1c(=O)c2ccccc2c(=O)c13`, the outcome is reported as “inactive”.
With `CC(C)C#N` the outcome was “inactive”.
For `S=c1[nH]c2ccccc2[nH]1`, the outcome was “inactive”.
With `CCC(=O)c1ccc(Cl)cc1` the outcome was “inactive”.
With `N#CCNCC#N` the outcome was “inactive”.
With `CCOC(=O)C1OC1(C)c1ccccc1` (stereo not given) the outcome was “inactive”.
In the case of `CCCCNP(N)(N)=S`, the outcome is reported as “inactive”.
In the case of `c1cc(OCC2CO2)ccc1Cc1ccc(OCC2CO2)cc1` (stereo not given), the AC50 is reported as 59.1 µM (active).
For `Nc1ccc(Cl)c(Cl)c1`, the outcome was “inactive”.
In the case of `O=C1C(Cl)=C(Cl)C(=O)C(Cl)=C1Cl`, the AC50 is reported as 130 µM (active).
With `COc1cc(OC)c(OC)cc1C=O` the outcome was “inactive”.
For `C=Cc1cccc(CCl)c1`, the outcome was “inactive”.
In the case of `CCC(C)(C)O`, the outcome is reported as “inactive”.
In the case of `O=C(NCNC(=O)NC1C(=O)NC(=O)N1CO)NC1C(=O)NC(=O)N1CO` (stereo not given), the AC50 is reported as 130 µM (active).
For `O=S(=O)(c1ccccc1)c1ccccc1`, the outcome was “inactive”.
In the case of `CCC[N+](=O)[O-]`, the outcome is reported as “inactive”.
For `CC1CCC(=O)O1` (stereo not given), the outcome was “inactive”.
In the case of `BrCBr`, the outcome is reported as “inactive”.
For `C[N+](C)(C)CC(=O)O`, the outcome was “inactive”.
In the case of `Nc1ccccc1C(=O)Oc1ccc2ccccc2c1`, the outcome is reported as “inactive”.
For `CC1CCCC1.[C-]#[O+].[C-]#[O+].[C-]#[O+].[Mn]`, the outcome was “inactive”.
In the case of `C#CC1(O)CCCCC1`, the outcome is reported as “inactive”.
In the case of `[CH3][Sn]([CH3])([Cl])[Cl]`, the outcome is reported as “inactive”.
